Reference: the supplement of paper PMC6555819

Experiments:
Assay in all cases: PBM binding z-score (relative to random genomic background probes); higher = stronger binding; sequences stand for … in GC…GCGATTGACAGCGTAGAATGAAGG
[1] = system: FXR:RXRa (NR concentration 270 nM, RXRa partner concentration 90 nM)
Outline: (§1)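 Random background probes are the reference for binding z-scores. These scores derive from regression-normalized fluorescence on custom Agilent 4×180K protein-binding microarrays incubated 1 h with ligand-free nuclear receptor dimers. Binding was detected with antibodies against each partner (one per run).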

[2] = system: LXRa:RXRa (NR concentration 270 nM, RXRa partner concentration 90 nM)
Outline: as §1

[3] = system: LXRa homodimer (NR concentration 270 nM)
Outline: as §1

[4] = system: LXRb:RXRa (NR concentration 270 nM, RXRa partner concentration 90 nM)
Outline: as §1

[5] = system: LXRb homodimer (NR concentration 270 nM)
Outline: as §1

[6] = system: PPARa:RXRa (NR concentration 270 nM, RXRa partner concentration 90 nM)
Outline: as §1

[7] = system: PPARg:RXRa (NR concentration 180 nM, RXRa partner concentration 90 nM)
Outline: as §1

[8] = system: PPARg:RXRa 270nM:90nM, anti-RXR (NR concentration 270 nM, RXRa partner concentration 90 nM)
Outline: as §1

[9] = system: PPARg:RXRa 30nM:10nM, anti-RXR (NR concentration 30 nM, RXRa partner concentration 10 nM)
Outline: as §1

[10] = system: PPARg:RXRa 90nM:30nM, anti-RXR (NR concentration 90 nM, RXRa partner concentration 30 nM)
Outline: as §1

Row | Sequence | PBM binding z-score [1] | PBM binding z-score [2] | PBM binding z-score [3] | PBM binding z-score [4] | PBM binding z-score [5] | PBM binding z-score [6] | PBM binding z-score [7] | PBM binding z-score [8] | PBM binding z-score [9] | PBM binding z-score [10]
1 | CGTCCTAGGTCAGCAGGTCAGTGAAAGCGACGTG | 2.92 | 2.04 | 0.0283 | 1.6 | -0.603 | 3.23 | 2.32 | 3.21 | 0.151 | 1.87
2 | TAGCCTAGGTCATGGGTCAGTATACCACGCGAAC | 5.1 | 4 | 0.898 | 3.62 | 0.339 | 4.77 | 6.78 | 5.95 | 3.9 | 6.14
3 | ATCGAAAGGTCGACGAGGGGAGTATACACCGTTT | 4.13 | 3.51 | 0.159 | 2.8 | 1.07 | 4.15 | 2.47 | 2.77 | 0.952 | 1.67
4 | CGAACGAGGGCATGAGTTGATAGCGAATGCCGAT | 0.658 | 0.274 | -0.522 | -0.0069 | -0.724 | 1.51 | 1.34 | 1.65 | 0.171 | 1.04
5 | CCTACTGGGCAAAGGTCATTGATCAGTCAAAGCA | 4.96 | 5.6 | 3.49 | 4.8 | 0.805 | 5.63 | 8.03 | 7.54 | 5.9 | 7.6
6 | TGAATGAGGTTATAAGATCAAGGAACGTTGCAAA | 1.48 | 1.44 | -0.207 | 0.961 | 0.00759 | 3.01 | 1.79 | 2.39 | 1.08 | 1.89
7 | TAGCCTAGGTCAGATCGGGTCAGTATACGCTATA | 2.96 | 2.75 | 0.202 | 2.43 | -0.00739 | 2.8 | 1.19 | 1.5 | 0.171 | 1.08
8 | ATACCAAGGTGATCGTGAGATCGTTGATACTAAC | 0.2 | 0.163 | 0.16 | 0.121 | -0.2 | 0.129 | 0.447 | 0.161 | -0.226 | -0.234
9 | CTACCAATGTGAACAAGGTCGTTGATTACTATTC | 0.783 | 1.15 | 0.608 | 1.83 | 0.441 | 1.51 | 0.331 | 0.322 | 0.12 | 0.449
10 | CTCGAAAGGTCGGTTGAGGAGAGTATACGGATAA | 1.93 | 1.38 | -0.296 | 1.13 | 0.0344 | 2.25 | 0.367 | 1.09 | 0.298 | 0.525
11 | CCTACTTGGCCATCAGGTCATTGATATCAACGTT | 2.95 | 1.81 | 2.06 | 2.21 | 0.454 | 2.12 | 0.623 | 1.36 | 0.665 | 1.13
12 | TCGAGTAGGTTAGTCGGGACATTCAGCCAACATA | 2.7e-05 | 0.0232 | -0.222 | -0.141 | -1.03 | 0.291 | 0.156 | 0.639 | 0.983 | 0.955
13 | CCGTCTGGGGCAAGGTTACCATAACGCACAGCCA | 0.304 | 0.595 | -0.295 | 0.486 | -1.06 | 1.47 | 1.66 | 2.36 | 0.376 | 1.93
14 | GCAAGCAGGCCATTTGGGTCACTCAATGACGGGC | 0.00635 | -0.402 | -0.429 | -0.137 | -0.801 | 1.34 | 0.661 | 0.661 | -0.408 | 0.131
15 | TCAAGTAGGTTAGGGGCATTCAGAATGGCGTCGA | 0.99 | 0.718 | 0.21 | 1.28 | 0.587 | 2.19 | 2.64 | 3.58 | 3.71 | 3.65
16 | TCTAGCAGGCCAGAGGGTCACTCTAGAGGTACGG | 0.795 | 0.863 | -0.632 | 1.02 | -1.09 | 2.13 | 1.45 | 2.77 | 2.29 | 2.45
17 | CCCAGCAGGCCAATCTGGGTCACTCAAGGCTTGA | 0.369 | 1.43 | -0.513 | 0.944 | -1.13 | 3.19 | 1.76 | 2.13 | -0.161 | 1.13
18 | AGAACGAGGGCAATGAGTTGTTAGCACGGGTGGC | 0.161 | 0.00811 | -0.446 | -0.26 | -1.01 | 1.23 | 1.18 | 0.817 | 0.096 | 0.514
19 | GCGACTGGGGCATCAGCAGGTTTCCATAACTTAA | -0.587 | -0.452 | -0.461 | 0.112 | -0.629 | 0.353 | 0.32 | 0.386 | -0.554 | -0.228
20 | CGAATTAGGTCATCCAGGACAGTGAATACATTGA | 4.75 | 3.32 | 0.829 | 2.55 | 0.231 | 5.11 | 7.49 | 6.52 | 3.78 | 6.07
21 | ATCGAAAGGTCGACGAGGTCAGTATACACCGTTT | 5.54 | 5.03 | 1.52 | 4.61 | 0.78 | 5.04 | 3.64 | 4.13 | 1.28 | 2.65
22 | CCTGCTAGGTCATTGTCAGCTAATCTACAGTATG | 3.88 | 2.99 | 0.878 | 1.84 | 0.257 | 2.94 | 1.29 | 2.14 | 0.169 | 1.22
23 | CGTCCAAGGTCAGAGAGGTCAGTGAATGCCGAGT | 6.03 | 5.21 | 3 | 4.19 | 0.123 | 4.72 | 3.4 | 4.41 | 0.873 | 3.2
24 | ATCTAAAGGTCGAGGTGAGTATAGAGAAAGGGAA | 4.67 | 4.45 | 0.751 | 3.06 | 1.17 | 4.61 | 3.83 | 4.02 | 1.72 | 3.16
